Screening results (PubChem BioAssay)
Methyltransferases: Primary Screen for Target Class Profiling of Small Molecule Inhibitors of Methyltransferases. calls only at 40 µM. purified enzyme, MTase-Glo SAH luminescence; hits give low values. actives 3.9% (n = 25,000); call rule not given here
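Each enzyme was assayed with SAM and its substrate. SAH formation detected by MTase-Glo luminescence; single-point 40 uM screen[…].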
Calls only; 0 = inactive; + = active, no number; ! = not active in a repeat. The full list was thinned out, with hits kept by preference.

SMILES	Methyltransferases
CC(C)=CCC/C(C)=C/CO[C@@H]1O[C@H](CO)[C@@H](O)[C@H](O)[C@H]1O	0
CC[C@H](C)C(=O)O[C@H]1CCC=C2C=C[C@H](C)[C@H](CC[C@@H]3C[C@@H](O)CC(=O)O3)[C@H]21	+
NC(=O)COc1cccc(CN2CCN(c3ccc(F)cc3F)CC2)c1	0
CC1(C(=O)NC2CCCCC2)Cn2c(cc3sccc32)C(=O)N1C1CCCC1 (stereo not drawn)	0
CCc1ccc(CNC(=O)CNC(=O)C2(C)Cn3c(cc4ccccc43)C(=O)N2C)cc1 (stereo not drawn)	0
CC1(C)COC(=O)[C@@H]1O[C@@H]1O[C@H](CO)[C@@H](O)[C@H](O)[C@H]1O	0
Cc1ccc(S(=O)(=O)c2nnn3c2nc(NC2CC2)c2cc(Cl)ccc23)cc1C	0
CCCS(=O)(=O)N1C[C@@H](Oc2cccnc2)C[C@H]1C(N)=O	0
CC(C)OCCCNC(=O)C1c2c(n(C)c3ccccc23)SCC(=O)N1CCC1=CCCCC1 (stereo not drawn)	0
O=C(OC[C@H]1O[C@H](O[C@]2(CO)O[C@H](CO)[C@@H](O)[C@@H]2O)[C@H](O)[C@@H](O)[C@@H]1O)c1ccccc1	0
CC(C)N1C[C@H](O)C[C@H]1c1nnc2n1CCN(C(=O)c1ccco1)CC2	0
COc1ccc2cc3n(c2c1)CC(C)(C(=O)NC1CCCCC1)N(CCN1CCCCC1C)C3=O (stereo not drawn)	0
CC(C)Cn1c(=O)c2ccc(C(=O)NC(C)C)cc2n2c(=O)n(CC(=O)N(C)c3ccc(F)cc3)nc12	0
CCn1cc(-c2ccnc3[nH]c(-c4cccc(CN(C)C)c4)cc23)c(-c2ccc(NC(=O)N(C)C)cc2)n1	+
COc1cc(CC(=O)O)ccc1O	0
Cc1noc(C)c1C(=O)N1CCN(S(=O)(=O)c2ccc(Cl)nc2)C(=O)C1	0
CCCC(=O)N(c1ccc(OC)cc1)S(=O)(=O)c1ccc2c(c1)n(C)c(=O)n2C	0
C=C1CC2[C@@]3(C)C=CC(=O)C(C)(C)C3=C(O)C(=O)[C@@]2(C)C2(C(=O)OC)C(=O)C(C)OC(=O)[C@@]12C (stereo partly drawn)	0
OC1(CN2CCCCC2)CCN(Cc2cnn(-c3ccccc3Cl)c2)C1 (stereo not drawn)	0
CC1(C(=O)NC2CCCCCC2)Cn2c(ccc2-c2ccccc2)C(=O)N1CCC1=CCCCC1 (stereo not drawn)	0
Nc1ncnc2c1ncn2[C@@H]1O[C@H](CO)[C@@H](O)[C@H]1O	0
COc1ccc(OC)c(CCNC(=O)Cn2ccc3cc(S(=O)(=O)N4CCCC4)ccc32)c1	0
Cn1c2c(c3ccccc31)C(C(=O)NCc1ccccc1)N(Cc1ccco1)C(=O)CS2 (stereo not drawn)	0
CC1CCC(NC(=O)Cn2c(=O)oc3cc(S(=O)(=O)N4CC(C)CC(C)C4)ccc32)CC1 (stereo not drawn)	0
C=CC(=O)Nc1cccc(Nc2nc(Nc3ccc(NC4CN(CCF)C4)cc3OC)ncc2C(F)(F)F)c1	0
SMILES	Methyltransferases
Cc1ccsc1C(=O)N1CCN(c2cc(-c3cccs3)[nH]n2)CC1	0
NC(=O)c1cccc2[nH]c(-c3ccc([C@H]4CCCN4)cc3F)nc12	+
CC1CCN(c2cc(NC(=O)c3ccccc3)ncn2)CC1	0
COc1cc(NC(=O)Cn2nc3n(Cc4ccc(F)cc4)c(=O)c4ccccc4n3c2=O)cc(OC)c1	0
O=C(O)COCCN1CCN(C(c2ccccc2)c2ccc(Cl)cc2)CC1 (stereo not drawn)	0
Cc1ccc(Nc2nccc(N(C)c3ccc4c(C)n(C)nc4c3)n2)cc1S(N)(=O)=O	+
CC1CC(=O)C2=C(O1)OC1(C)CCC3C(C)(C)C=CC(=O)C3(C)C1C2 (stereo not drawn)	+
CCc1cc2c(cc3n2CC(C)(C(=O)NC2CCCCC2)N(c2ccc(C(C)C)cc2)C3=O)s1 (stereo not drawn)	0
CC(C)NC(=O)c1ccc2c(=O)n(Cc3ccccc3)c3nnc(SCc4cccc(F)c4)n3c2c1	0
CN(C)CCCC1(c2ccc(F)cc2)OCc2cc(C#N)ccc21 (stereo not drawn)	+!
CC1(C)CC[C@]2(C(=O)O)CC[C@]3(C)C(=CCC4[C@@]5(C)C[C@@H](O)[C@H](O)C(C)(C)C5CC[C@]43C)[C@@H]2[C@@H]1O (stereo partly drawn)	0
Cc1ccc(C)c(N2CCN(S(=O)(=O)c3cc4c(cc3Cl)n(C)c(=O)n4C)CC2)c1	0
O=C(NCc1cccc(Cl)c1)c1ccc2oc(-c3cccnc3)nc2c1	0
COc1ccc(Sc2ccc(NC(=O)c3ccccc3Cl)cc2C#N)cc1	0
COc1ccc(S(=O)(=O)c2nnn3c2nc(Nc2ccc(C)cc2)c2ccccc23)cc1	0
CCCC(=O)NCCc1c2n(c3ccc(OC)cc13)CCCc1ccccc1-2	+
